The list is not random: actives were taken first. Their share in the collection is about 2.6%.
AT treatment: potential ataxia-telangiectasia treatment; Potency, µM (doses to about 57.5 µM), usual class: activators; F2112 A-T fibroblasts, KAP-1 phosphorylation AlphaLISA; neocarzinostatin DNA damage 30 min before lysis; AID 485349; 0.19% of 320,000 active; further: nearly all actives have a fitted effect of over 45% in size
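hTERT-immortalized A-T patient fibroblasts (F2112), 500 cells/well in OPTI-MEM, 1% FBS, got compounds for 60 min, then NCS for 30 min at 37C. Lysates were then assayed for phospho-KAP-1 by AlphaLISA (anti-pKAP1 donor, anti-KAP1 acceptor beads), 6 hr at 25C.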
CCT chaperon mod: cytosolic chaperonin activity modulation. purified chaperonin ATPase assay, HTRF ADP detection, 30 min. activity change, % (concentration not given with the values), hits read low. 0.3% of 360,000 active. AID 651819; in the data active means activity change below about -30%
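Nucleotide hydrolysis assay: TRiC at 20–40 nM final (set by batch activity) with 10 uM ATP, 30 min at 37 °C, in presence of 76 uM compound. Detection by competitive ADP HTRF, 30 min ambient.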
Nrf2 ARE act: Nrf2 pathway activation; 0.31% of 410,000 active; AREc32 ARE-luciferase reporter (MCF7-derived line), luminescence, 24 h; Potency, µM (top dose mostly 46.1 µM), usual class: activators; further: nearly all actives have a fitted effect of over 65% in size
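Nrf2 activation is followed as ARE-luciferase induction in the AREc32 line after one day of compound treatment; luminescence is read with Steady-Glo.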
Nrf2 block: blocks Nrf2 signaling | A549 ARE-Fluc reporter, luciferase luminescence, 18-24 h | Potency, µM (highest dose often 46 µM), hits mostly inhibitors | AID 504444 | 2.1% of 360,000 active; further: nearly all actives have a fitted effect of over 60% in size
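A549 ARE_Fluc cells (5000/well, 5% FBS OPTI-MEM) pre-incubated 2 h, then treated with compounds 18-24 h at 37C/5% CO2 in concentration-response. CellTiter-Fluor viability read first; BugLite luciferase luminescence after 15 min at room temperature gives Nrf2 activity.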
TCR act: activators of T cell receptors; 330,000 tested, under 10 active; primary human leukocytes, anti-CD3, IL-2 HTRF, 48 h; Potency, µM (doses to about 9.22 µM), hits mostly activators
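Activity was scored as IL-2 release from primary human leukocytes given only a TCR signal (a-CD3 beads) plus compound for 48 hr. Detection used a two-antibody HTRF format read at 665nm.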
A549 tox: counter-screen for Nrf2 inhibitors: cytotoxicity in A549 cells; A549 ARE-Fluc cells, CellTiter-Fluor viability, 18-24 h; Potency, µM (highest dose often 46 µM), usual class: inhibitors; 0.16% of 390,000 active; AID 504648
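Cytotoxicity counterscreen: CellTiter-Fluor fluorescence was measured in A549 ARE_Fluc cells after 18-24 h of compound exposure in a concentration series. The subsequent BugLite luminescent read reports ARE-luciferase activity.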
Hits are given with their value; 0 = inactive; ? = inconclusive; - = no result shown. Unless noted, the call rests on the fitted dose curve; in most records, active means well fitted curve in the direction sought with a large enough effect; inconclusive means small, poorly fitted or top-dose-only effect, or another doubt; inactive means no such curve, though single readings can be large; an effect the other way counts as inactive or inconclusive.

SMILES	AT treatment	CCT chaperon mod	Nrf2 ARE act	Nrf2 block	TCR act	A549 tox
Cc1ccc(-c2nn(CCC(=O)Nc3cccnc3)c(=O)c3ccccc23)cc1	0	-64.6	0	0	0	0
COC(=O)c1ccc(C(=O)NC2CCCc3c2cnn3-c2ccccc2F)nc1 (stereo not given)	0	0	0	0	0	0
Cc1nc2cc(-c3sccc3-n3cccc3)nn2c(C)c1C	0	0	0	0	0	0
CCOC(=O)C1=CCN(S(=O)(=O)c2ccccc2Cl)C1c1cccc(Cl)c1 (stereo not given)	-	0	0	-	-	-
CCOc1ccc2nc(N/C(N)=N/S(=O)(=O)c3ccc(C)cc3)nc(C)c2c1	-	0	0	-	-	-
CCc1nnc(NC(=O)CCC(=O)N2CCN(Cc3ccc(OC)c(F)c3)CC2)s1	0	0	0	?	0	0
CN(CC(=O)Nc1cccc(S(=O)(=O)N2CCCC2)c1)CC(=O)Nc1ccc(F)c(F)c1F	-	0	0	?	0	0
CCC(=O)N1c2ccc(S(=O)(=O)NCCc3ccc(OC)c(OC)c3)cc2CC1C (stereo not given)	0	0	0	?	0	0
O=C(Nc1cccc(C(=O)N2CCCCC2)c1)C1CC1	-	-48	0	0	0	0
CN(C)Cc1nnnn1-c1cccc(-n2nnnc2CN(C)C)c1	0	0	0	0	0	0
O=C(Nc1cccc(-c2nn3c(=O)cc(N4CCNCC4)nc3s2)c1)C1CCNCC1	-	-	-	0	-	0
Cc1ccc(NS(=O)(=O)c2ccc(N3CCCC3=O)cc2)cc1C	-	-	-	15µM	-	0
Cc1cc2nc(-c3ccc[nH]c3=O)[nH]c2cc1C	?	0	0	12µM	0	0
O=[N+]([O-])c1ccc(Oc2ccc(S(=O)(=O)Nc3ccccc3)cc2)cc1	0	0	0	18µM	0	0
CCC(c1nnnn1C1CCCCC1)N(Cc1ccco1)Cc1cc2ccc(OC)cc2[nH]c1=O (stereo not given)	0	0	0	23µM	0	?
S=C(NC1CCCCC1)N1CCOCCOCCN(C(=S)NC2CCCCC2)CCOCCOCC1	0	0	0	16µM	0	?
C=C1C(=O)OC2C=C(CO)C3OC3C3OC3(C)CC(OC(=O)/C(=C/C)COC(C)=O)C12 (stereo not given)	-	0	?	23.1µM	0	?
COc1ccc(-n2cnnc2SCc2ncc(-c3ccccc3)o2)cc1	0	0	0	?	-	0
CCCCN(C(=O)C1=NN(c2ccccc2)C(=O)CC1)c1c(N)n(CCC)c(=O)[nH]c1=O	0	0	0	0	0	0
COc1ccccc1NC(=O)c1ccc(NC(=O)c2cc3c(s2)CCC3)cc1	0	0	0	23µM	0	0
CC(=O)N1c2c(cc(Br)cc2S(=O)(=O)Nc2c(C)n(C)n(-c3ccccc3)c2=O)CC1C (stereo not given)	0	-41.3	0	0	0	0
CN1CCN(NC(=O)C2CC2)CC1	0	0	0	0	0	0
CCOc1ccccc1NC(=O)c1cc(S(=O)(=O)NCc2ccco2)ccc1F	0	-67.0	0	?	0	0
CC(NC(=O)Cn1c(NCCO)nc2ccccc21)C1CC2CCC1C2 (stereo not given)	0	0	0	0	0	0
Cc1ccc(-n2cc(-c3ccccc3)c3c(N4CCCCC4)ncnc32)cc1	-	-	0	-	-	0
SMILES	AT treatment	CCT chaperon mod	Nrf2 ARE act	Nrf2 block	TCR act	A549 tox
Cc1ccc(NS(=O)(=O)c2ccc(C(=O)NCCN3CCOCC3)cc2)cc1	0	0	0	9.2µM	0	0
C=Cc1ccc(Cn2c(C(=O)O)c(CNCc3ccccc3)c3ccc(C)cc32)cc1	-	-	0	?	-	16µM
COc1cc(C=O)ccc1OCCOc1ccccc1[N+](=O)[O-]	0	0	13µM	0	0	0
O=C(OCc1c(-c2ccccc2)ncc2ccccc12)c1ccc(Br)cc1	0	0	0	14.6µM	0	0
COc1ccccc1CNC(=O)c1ccc(C)c(-n2cnc3cccnc32)c1	-	-	0	0	-	0
COc1ccc2[nH]c3c(c2c1)CCN1C(=O)C(CC(=O)NCCc2ccccn2)C[C@H](C(=O)N2CCCCC2)[C@@]31CCc1ccccc1 (stereo not given in full)	0	0	0	20.6µM	0	0
Cc1c(C)n(Cc2ccc(F)cc2)c2ccc(C(=O)N3CCN(c4ccc(Cl)cc4)CC3)cc12	-	-	0	?	-	0
CN1CCc2c(c3cnc4cc(Cl)ccc4c3n2C)C1	-	-	-	0	-	0
CCc1ccc(NC(=O)N2CCOc3ccc(Cl)cc32)cc1	-	-	0	?	-	0
O=C(CSc1nnc(-c2ccco2)c(-c2ccco2)n1)Nc1ccccc1	0	0	13µM	0	0	0
COc1ccccc1NC(=O)NCCc1ccccc1	0	0	0	0	0	0
Cc1cc2nc3n(c2cc1C)CC1CC(C(=O)NCC2CC2)N(C)C31 (stereo not given)	28µM	0	0	0	0	0
Cn1nnnc1Sc1ncnc2scc(-c3ccc(N)cc3)c12	-	-	-	0	-	0
O=C(NC(=S)Nc1ccc(Oc2ccccc2)cc1)c1ccc(Cl)cc1	0	0	0	26µM	0	0
CCS(=O)(=O)c1ncc(Cl)c(C(=O)NCc2ccc(OC)cc2)n1	-	-	0	-	-	?
COc1ccc(C(C#N)=C2C=C(Cl)C(=NO)C=C2Cl)cc1	-	0	11µM	-	-	-
O=C(CSCc1ccccc1Cl)NCc1ccc(Cl)c(Cl)c1	-	-	0	-	-	0
COc1ccccc1-n1c(SC)nc2c(sc(=S)n2-c2ccccc2)c1=O	0	0	0	0	0	0
Cc1cc(-c2ccc(C)c(S(=O)(=O)Nc3cccc(C#N)c3)c2)on1	-	-	0	7.31µM	-	0
CC1=CC(=O)N(c2cccc(C(F)(F)F)c2)C1c1ccc(Cl)cc1 (stereo not given)	0	0	0	23.1µM	0	?
O=C(/C=C/c1ccc(Br)cc1)c1ccco1	0	0	0	0	0	0
Cn1c2cc(S(C)(=O)=O)sc2c2cnn(Cc3ccccc3F)c(=O)c21	-	-	-	0	-	0
CCCCCCCCN1C(=O)[C@H](CC(=O)NCCc2ccccc2OC)C[C@@]2(C(=O)OCC)CCCC=C12	-	0	0	-	-	-
CCCOC(=O)c1cccc(NC(=O)COc2ccc([N+](=O)[O-])cc2)c1	0	0	0	?	0	0
O=S(=O)(Nc1cccc2cccnc12)c1cccs1	-	-	-	18µM	-	?
SMILES	AT treatment	CCT chaperon mod	Nrf2 ARE act	Nrf2 block	TCR act	A549 tox
CCOc1ccc(NC(=O)CN(C)C(=O)CCNC(=O)c2ccccc2Cl)cc1OCC	0	-44	0	0	0	0
COc1cc(NC(=O)c2ccc(-n3cnc4cccnc43)cc2)cc(OC)c1	-	-	0	0	-	0
COc1ccc(NC(=O)c2oc3ccccc3c2NC(=O)c2ccco2)cc1	0	0	0	1.64µM	0	0
COc1ccc(C(=O)NCCc2ccccn2)cc1S(=O)(=O)Nc1ccc(Br)cc1	0	0	0	0	0	0
CC(=O)N1CCC(C(=O)NC2CCCc3c2cnn3-c2cc(F)cc(F)c2)CC1 (stereo not given)	0	0	0	0	0	0
CCC(C(=O)NC1CC1)n1nc(C)c2c(C)n(-c3ccc(C)cc3)nc2c1=O (stereo not given)	0	0	0	16.4µM	0	0

Screening results as filed in PubChem BioAssay.
